Here are results for 97 compounds from PubChem BioAssay AID818 (SRMLSC, 2007).

About 2,100 (1.5%) of roughly 140,000 compounds were called active.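 Rule for the calls: active = viability at or under a set limit, the compound median less 4 SD (cut at about 6% in these data); inactive = the rest.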 The entries come from a sample that favours actives as a whole.

This experiment can be described thus: primary screen for growth suppressors in beta-catenin knockout HCT116 cells (colon tumor, human) (AID 818).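 Note: 0% = Hyamine 1622 control at 20 µM and 100% = untreated cell control.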 To be noted: CellTiter-Glo, 60 h, at 10 µM, hits give low values.
`COc1ccc(-c2cc(C(F)(F)F)nc(SCC(=O)Nc3ccc4c(c3)OCO4)n2)cc1OC`: the viability (commonly a read-out of living cells in per cent, often relative to untreated cells) is 91.6% (inactive).

`CCOC(=O)c1c(C)[nH]c2c1-c1ccccc1C(=O)C2=O`: the viability is 1.06% (active).

With `O=C(CSc1nc2ccccc2[nH]1)N/N=C/C=C\c1ccccc1[N+](=O)[O-]`, the viability is 57.4% (inactive).

Turning to `CCC1CCc2c(sc(NC(C)=O)c2C#N)C1` (configuration not stated), the viability was 101% (inactive).

Take `CCOc1cc(/C=N/NC(=O)OC)ccc1OCCSc1ccc(Cl)cc1`: the viability was 93.9% (inactive).

`C/C(=N\NC(=O)Cc1ccc(F)cc1)c1ccc(F)cc1`: the viability was 99.1% (inactive).

Take `COc1ccc(CC(=O)N/N=C(\C)c2ccccn2)cc1`: the viability was 3.98% (active).

For the compound `CCC1(C(=O)c2ccccc2)C(c2cccc([N+](=O)[O-])c2)C1(C(=O)OC)C(=O)OC` (configuration not stated), the viability is 82.6% (inactive).

As to `Cc1ccc(-c2nn(-c3ccccc3)cc2/C=N/NC(=O)c2ccc3c(c2)OCO3)cc1`, the viability was 36.6% (inactive).

`Cc1ccc(S(=O)(=O)NCCSc2ccccc2)cc1[N+](=O)[O-]`: the viability was 104% (inactive).

As for `CC(=O)NS(=O)(=O)c1ccc(NC(=O)C2C3C=CC(C3)C2C(=O)O)cc1` (configuration not stated), the viability was 98.2% (inactive).

In the case of `O=C(COC(=O)c1cc([N+](=O)[O-])ccc1NCc1ccccc1)NC1CCCCC1`, the viability is 45.6% (inactive).

`COc1ccccc1OCc1ccc(C(=O)N2CCN(C)CC2)o1`: the viability was 101% (inactive).

Consider `Cc1csc(NC(=S)Nc2cccc(Cl)c2)n1`, for which the viability was 26.5% (inactive).

As for `Cc1sc2nc(CC(N)=O)[nH]c(=O)c2c1-c1ccccc1`, the viability is 90.4% (inactive).

Consider `CSCC[C@H](NC(=O)OC(C)(C)C)C(=O)N/N=C/c1cc2ccc(C)cc2nc1Cl`, for which the viability was 1.02% (active).

As for `Cc1cccc(NC(=O)c2sc(-c3ccccc3)nc2-c2ccc([N+](=O)[O-])cc2)c1`, the viability is 80.5% (inactive).

Regarding `O=C1Nc2ccccc2C12Nc1ccccc1S2` (configuration not stated), the viability was 86.2% (inactive).

`COc1ccc(NC(=O)CC2C(=O)OCC3CCCCN32)cc1Cl` (configuration not stated): the viability is 93.4% (inactive).

In the case of `c1ccc2cc3c(NCCN4CCOCC4)ccnc3cc2c1`, the viability was 2.37% (active).

`Cc1[nH]c(=O)c(C(=O)/C=C/c2ccccc2)c2c1CCCC2`: the viability was 2.53% (active).

Turning to `CSc1ccc(/C=N/NC(=O)c2cccc(Cl)c2)cc1`, the viability is 84.1% (inactive).

With `Cc1cc2oc(=O)cc(CN3CCN(S(=O)(=O)c4cccs4)CC3)c2cc1C(C)C`, the viability is 76.9% (inactive).

With `Cc1ccc(-c2nnc(-c3ccc(NC(=O)c4cccs4)cc3)o2)cc1`, the viability is 2.05% (active).

For `COc1cc2c(cc1OC)C(Nc1ccc(S(N)(=O)=O)cc1)=NC(C)(C)C2`, the viability is 101% (inactive).

Turning to `CN1CCN(CCCNC(=O)c2cc3c(=O)oc4ccccc4c3s2)CC1`, the viability was 92% (inactive).

Take `Cc1ccc(-n2c(SCC(=O)N/N=C/C=C/c3ccccc3[N+](=O)[O-])nc3ccccc3c2=O)cc1`: the viability is 83.5% (inactive).

Turning to `N=C(N)SCc1cccc2ccccc12`, the viability is 79.3% (inactive).

With `CC1(C)CC(=O)C/C(=N\NC(=O)c2cccs2)C1`, the viability is 93% (inactive).

With `CC(=O)c1c(O)cc2n(c1=O)-c1ccc(Cl)cc1C2(C)C`, the viability was 91.5% (inactive).

As for `O=C(/C=C/c1ccccc1)c1ccccc1O`, the viability was 83.6% (inactive).

With `Cc1cc(NC(=O)CCC(=O)N(c2cccc(F)c2)C(C(=O)NC2CCCC2)c2ccncc2)no1` (configuration not stated), the viability is 94.3% (inactive).

Take `COC(=O)CN1C(=O)C(O)=C(C(C)=O)C1c1ccc([N+](=O)[O-])cc1` (configuration not stated): the viability was 86.9% (inactive).

Take `O=[N+]([O-])c1ccc(C=Nc2ccc(Cl)cc2Cl)s1`: the viability is 3.51% (active).

As to `Cc1nc(SCc2ccc(F)cc2)c([N+](=O)[O-])[nH]1`, the viability is 89.8% (inactive).

With `COC1=CCC2([N+](=O)[O-])CN(CC(=O)O)CC1([N+](=O)[O-])C2` (configuration not stated), the viability was 99% (inactive).

`COc1ccc(/C=C(/CC(=O)Nc2ccc(C)cc2)c2nc3ccccc3s2)cc1`: the viability was 73% (inactive).

For the compound `O=C(c1cccc2ccccc12)N1CCN(c2ccccc2F)CC1`, the viability is 83.3% (inactive).

Turning to `Cc1ccc2c(CC(=O)NCc3cccs3)coc2c1`, the viability is 102% (inactive).

As to `CC(=O)N1CCN(c2cccc(C)c2C)CC1`, the viability was 99.9% (inactive).

As for `O=C(Nc1cc(N2CCOCC2)ncn1)NC1(C(F)(F)F)Oc2ccc(Cl)cc2O1` (configuration not stated), the viability was 76.8% (inactive).

`Cc1ccc(O)c(-c2cc(C(=O)Nc3c(C)n(C)n(-c4ccccc4)c3=O)[nH]n2)c1`: the viability is 80.2% (inactive).

Regarding `O=C(O)C1CC=C(Cl)CC1C(=O)NCc1ccccc1` (configuration not stated), the viability was 90% (inactive).

For `N#C/C(=C\C1=C(N2CCOCC2)C(=C\c2ccccc2)/CC1)C(=O)Nc1ccccc1F`, the viability is 65.8% (inactive).

For `O=C1CCCC2=C1C(c1ccccc1)n1c(s/c(=C/c3cccc(F)c3)c1=O)=N2` (configuration not stated), the viability is 83.9% (inactive).

For the compound `CCOC(=O)/C(=C\c1ccc([N+](=O)[O-])cc1)C(=O)c1cc(C(C)=O)c(Nc2ccccc2)s1`, the viability is 1.71% (active).

Regarding `Cc1cc(Nc2ccccc2)nc(N)n1`, the viability was 93.5% (inactive).

Consider `COc1ccc(CN2CN(C(C)C)CSC2=S)cc1`, for which the viability is 5.75% (active).

In the case of `C/C(=N\NC(=O)c1cc2c(s1)CCC(C)C2)c1cccnc1` (configuration not stated), the viability was 66.6% (inactive).

For the compound `COc1cc(NC(=O)Nc2ccc(C)cc2)cc([N+](=O)[O-])c1`, the viability was 86.1% (inactive).

Regarding `Cc1ccc(SCC(=O)c2sc(-c3ccccc3)nc2C)cc1`, the viability was 94.5% (inactive).

Regarding `NS(=O)(=O)c1cc(C(=O)NCCOc2ccccc2)c(Cl)cc1Cl`, the viability is 78.4% (inactive).

Take `Cc1[nH]n(-c2ccccc2)c(=O)c1/C=N/NC(=O)c1ccoc1C`: the viability is 3.98% (active).

Take `O=C(COC(=O)Cc1ccc(Br)cc1)Nc1c(F)c(F)c(F)c(F)c1F`: the viability was 94.5% (inactive).

Regarding `N=c1c2c(-c3ccccc3)c(-c3ccccc3)oc2ncn1Cc1ccco1`, the viability was 59.7% (inactive).

With `N#Cc1c(N)n(CCOC(=O)c2ccc(Cl)cc2)c2nc3ccccc3nc12`, the viability was 84.2% (inactive).

On to `CCOc1cc(N2CCOCC2)c(OCC)cc1NC(=O)COC(=O)[C@H](Cc1c[nH]c2ccccc12)NC(C)=O`, for which the viability was 87.2% (inactive).

Turning to `COc1ccc(OC)c(-c2c(=O)n(OCc3ccccc3Br)c3ccccc3[n+]2[O-])c1`, the viability is 74.9% (inactive).

Take `O=C1/C(=C\c2ccccc2Cl)SC(=S)N1CCC(=O)N1CCCc2ccccc21`: the viability is 4.79% (active).

`CN(C)C(=O)c1ccc2c(c1)C1C3CCC(C3)C1C(c1ccccc1)N2` (configuration not stated): the viability was 83.3% (inactive).

Regarding `CCC(C)(C)C1CCC(=NNC(=O)c2ccc(Br)o2)CC1` (configuration not stated), the viability is 94.6% (inactive).

With `CCC(C)N1C(=O)S/C(=C/c2ccc(Sc3nc4ccccc4[nH]3)o2)C1=O` (configuration not stated), the viability is 4.08% (active).

In the case of `Cc1cc(C)cc(C(=O)NC(=S)Nc2ccc3[nH]c(=O)[nH]c3c2)c1`, the viability is 95.8% (inactive).

Regarding `CCOC(=O)c1ccccc1N1C(=O)C2Sc3[nH]c(=O)sc3C(/C=C/c3ccccc3)C2C1=O` (configuration not stated), the viability is 91.4% (inactive).

Take `COCCNc1nc(N)c([N+](=O)[O-])c(NCCO)n1`: the viability was 98.5% (inactive).

As to `COCCn1c(SCC(=O)Nc2ccc3c(c2)CCC3)nc2ccccc2c1=O`, the viability was 81.5% (inactive).

Turning to `O=C1OC(c2ccc(Cl)cc2)=N/C1=C\c1cccnc1`, the viability is 95.6% (inactive).

Regarding `CCOC(=O)c1cnc(-c2ccccc2)nc1Oc1ccc(C)cc1`, the viability is 89.3% (inactive).

Consider `COc1ccc(NC(=O)/C(Cl)=C(/Cl)S(=O)Cc2ccc(C)cc2)cn1` (configuration not stated), for which the viability was 0.98% (active).

For the compound `COc1cc(/C=N\NC(=O)CNC(=O)c2cccc([N+](=O)[O-])c2)ccc1O`, the viability is 79% (inactive).

As for `O=C(NC(=S)Nc1ccc2oc(=O)ccc2c1)c1ccc(-c2cccc(Cl)c2Cl)o1`, the viability is 101% (inactive).

On to `COc1ccc(NS(=O)(=O)c2cc(NC(=O)/C=C/c3cc(OC)c(OC)c(OC)c3)ccc2N2CCCCC2)cc1`, for which the viability is 89.5% (inactive).

Consider `Cc1cc(C)c2c3c(sc2n1)C(c1ccccc1)C(C#N)=C(N)O3` (configuration not stated), for which the viability is 21.1% (inactive).

Turning to `Cc1ccc(-c2csc(NNC(=O)c3ccccc3)n2)cc1`, the viability was 13.8% (inactive).

Regarding `CC(CC(=O)Nc1cc(C(F)(F)F)ccc1Cl)c1ccccc1` (configuration not stated), the viability was 61.2% (inactive).

With `COc1ccc(C(CCNCc2ccccc2F)c2ccc(F)cc2)cc1` (configuration not stated), the viability is 9.17% (inactive).

Regarding `COc1ccc(OC)c(C2C3=C(N=c4s/c(=C\c5cccc(O)c5)c(=O)n42)c2ccccc2CC3)c1` (configuration not stated), the viability is 3.2% (active).

For the compound `CN(C)CCCn1c(N)c(C#N)c2nc(C#N)c(C#N)nc21`, the viability is 5.78% (active).

Regarding `CCN(CC)S(=O)(=O)c1cccc(C(=O)Nc2ccccc2)c1`, the viability is 80.8% (inactive).

On to `CCC(C(=O)OCC(=O)Nc1ccccc1-c1ccccc1)c1ccccc1` (configuration not stated), for which the viability is 92.8% (inactive).

In the case of `O=C(c1ccc(CSc2ccccc2)cc1)N1CCCCCC1`, the viability is 65.2% (inactive).

As to `CCN(/N=C/c1ccc(N(C)C)cc1)c1nc2ccccc2[nH]1`, the viability is 87.6% (inactive).

In the case of `Cc1ccc(-n2[nH]c(C)c(/C=N/NC(=O)c3cccc([N+](=O)[O-])c3)c2=O)cc1C`, the viability is 3.51% (active).

Consider `Cc1cc2c(C)nc(N/N=C/c3ccccc3)nc2o1`, for which the viability was 92% (inactive).

Consider `COc1cc(OC)nc(N/N=C(\c2ccccc2)c2ccncc2)n1`, for which the viability is 63.6% (inactive).

For `COc1ccc(Oc2c(Cl)cnn(-c3ccccc3)c2=O)cc1`, the viability was 5.5% (active).

As to `CCCCCC(=O)NC(=S)NNC(=O)c1ccc([N+](=O)[O-])cc1`, the viability is 42.3% (inactive).

Turning to `COc1cc2c(cc1OC)C(C(C)C)=NC(C)(C)C2`, the viability was 95.1% (inactive).

As for `O=C(CCCN1C(=O)/C(=C/c2ccco2)SC1=S)Nc1ccccc1`, the viability was 25.7% (inactive).

On to `Cc1csc(NC(=O)NC2(C(F)(F)F)Oc3ccccc3O2)n1`, for which the viability was 5.7% (active).

For `CN(C)c1ccc(/C=N/NC(=O)c2ccc(Cn3cc(Br)cn3)o2)cc1`, the viability is 103% (inactive).

For `CCOc1ccc(NC(=O)CN2CCN(CC(=O)Nc3ccc(OC)cc3)CC2)cc1`, the viability was 85.4% (inactive).

Take `Cc1ccc(/C=N\n2c(-c3ccccc3)n[nH]c2=S)s1`: the viability was 94.7% (inactive).

In the case of `Cc1cccc(NC(=O)NC(=S)NC(=O)c2ccccc2)c1`, the viability is 102% (inactive).

Take `COc1cc(/C=C2\SC(=S)N(Nc3ncc(C(F)(F)F)cc3Cl)C2=O)cc(OC)c1OC`: the viability was 109% (inactive).

Consider `Cc1ccccc1C(CC(=O)c1cccs1)C(C#N)C#N` (configuration not stated), for which the viability was 2.37% (active).

Consider `O=C(NCCN1CCN(Cc2ccccc2)CC1)c1cc2c(=O)[nH]c3ccccc3c2s1`, for which the viability is 1.35% (active).
